In PubChem BioAssay AID1476 (National Center for Advancing Translational Sciences (NCATS), 2009):
About 4,500 (2.2%) of roughly 200,000 compounds were called active. Another 12% or so got no clear call; they are omitted. What follows is part of a selection rich in actives, with near analogues and random picks from the rest. Unmarked numbers belong to inactive results. Calls follow the shape of the dose curve; as a rule, active = well fitted inhibition curve with a large enough effect; inconclusive = small, poorly fitted or top-dose-only effect, or effect the other way; inactive = flat fitted curve, though single readings scatter.

Molecular target: Cruzipain (Trypanosoma cruzi) (UniProt P25779)
Assay: qHTS Assay for Promiscuous and Specific Inhibitors of Cruzain (without detergent); also: nearly all actives have a fitted effect of over 40% in size;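 as to max response, negative = inhibition: plate controls were enzyme without inhibitor for no effect and buffer without enzyme for full effect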
Details: purified cruzain, Z-FR-AMC fluorescence, no detergent
Summary of the method: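 Detergent-free condition (0.00005% Triton X-100) in acetate buffer pH 5.5 with DTT. 1.5 nM enzyme and compound were pre-mixed 15 min, then 2 uM Z-FR-AMC substrate added; reaction progress from fluorescence change between first and third reads (60 s).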
Potency is read from the fitted curve at half-maximal effect.

Sequence of Cruzipain (Trypanosoma cruzi) (P25779 123-467 limits assumed): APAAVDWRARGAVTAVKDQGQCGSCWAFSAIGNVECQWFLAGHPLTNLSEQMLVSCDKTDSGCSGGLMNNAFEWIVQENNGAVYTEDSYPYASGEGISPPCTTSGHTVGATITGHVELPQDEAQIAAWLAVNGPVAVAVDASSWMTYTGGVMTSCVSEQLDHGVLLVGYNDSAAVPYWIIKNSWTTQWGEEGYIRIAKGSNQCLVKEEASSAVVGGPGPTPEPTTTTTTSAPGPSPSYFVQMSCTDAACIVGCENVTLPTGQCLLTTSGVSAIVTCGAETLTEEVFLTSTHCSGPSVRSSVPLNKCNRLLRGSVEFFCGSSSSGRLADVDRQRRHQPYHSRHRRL

Structure (SMILES) | max response, negative = inhibition [%] | Potency
O=C(O)c1ccc(NC(=O)c2cccs2)cc1 | -2.86 | –
COc1ccccc1N1CCN(C(CNC(=O)C(=O)NCc2ccc(C)cc2)c2cccnc2)CC1 (stereo unspecified) | 1.39 | –
O=C(O)c1ccc(Cn2c(SCc3ccc(F)cc3)nc3ccncc32)cc1 | 2.53 | –
Fc1ccc2nc(N3CCCCC3)sc2c1 | 2.08 | –
COc1ccc(C)cc1Nc1nc(-c2c(C)[nH]c3ccccc23)cs1 | – | 25.1 µM (active)
CCS(=O)(=O)c1ncc(N(Cc2ccc(F)cc2)Cc2ccco2)c(C(=O)Nc2cc(C)ccc2C)n1 | -19.1 | –
N#CC1=C(SCc2ccc(C#N)cc2)N=C(N)C(c2nc(-c3ccccc3)cs2)C12CCCCC2 (stereo unspecified) | – | 10 µM (active)
Cc1cccc(-c2nc(SCc3ccc(Br)cc3)n3[nH]c(=O)cc3n2)c1 | -2.63 | –
CCOC(=O)CNC(=O)c1cc2c(=O)n3cccc(C)c3nc2s1 | -17.8 | –
Cc1ccc(S(=O)(=O)N2CCC(C(=O)Nc3cc(C)ccc3C)CC2)cc1 | 10.8 | –
Cc1nc(SCC(=O)Nc2cc(C)on2)c2c(C)c(C)sc2n1 | -4.16 | –
c1cncc(-c2nc(N3CCNCC3)c3ccccc3n2)c1 | 0.953 | –
COc1ccccc1NC(=O)CCC(=O)N1CC(C)Oc2ccc(C)cc21 (stereo unspecified) | -1.12 | –
Cc1ccc(N2C(=O)C3C(c4ccccc4)(C2=O)C3(c2ccccc2)c2ccccc2)cc1 (stereo unspecified) | – | 25.1 µM (active)
c1ccc(CSc2nnc(-c3ccco3)n2Cc2ccccc2)cc1 | -8.71 | –
CCOC(=O)c1ccccc1NC(=O)CCc1c(C)nc2c(c1C)c(=O)n(C)c(=O)n2C | -1.55 | –
CN(C)c1ccc(-n2cccc2/C=C2/SC(=Nc3ccc(F)cc3)NC2=O)cc1 | – | 10 µM (active)
CCOC(=O)c1ccc(NC(=O)C2CCN(S(=O)(=O)c3ccc4c(c3)CCCC(=O)N4)CC2)cc1 | 1.28 | –
CC(=O)c1ccc(NC(=O)CSc2nnc(NC(=O)Nc3ccccc3)s2)cc1 | 10.4 | –
O=C(Nc1ccccc1)/C(=C/c1ccc([N+](=O)[O-])cc1)NC(=O)c1ccccc1 | – | 10 µM (active)
COC(=O)c1c(NC(=O)CN2CCN(S(=O)(=O)c3ccccc3[N+](=O)[O-])CC2)sc2c1CCC(C)C2 (stereo unspecified) | – | 10 µM (active)
Cc1cccc(C(=O)NCCc2nc3ccccc3n2Cc2ccccc2Cl)c1 | 15.2 | –
CCOC(=O)N1CCc2c(sc3c2c(=O)n(Cc2ccccc2)c(=O)n3CC(=O)Nc2cccc(C)c2)C1 | -13.3 | –
O=C(COc1ccc(/C=N/NC(=O)c2ccc(O)cc2)cc1)Nc1ccc([N+](=O)[O-])cc1 | -9.42 | –
Cc1cc(C)c2nc(NC(=O)C3CCCO3)sc2c1 (stereo unspecified) | 0.42 | –
COc1ccc(-c2nnc(SC(C)C#N)o2)cc1 (stereo unspecified) | 2.59 | –
